Hits are enriched below; roughly 19% of the tested compounds scored in any of these assays.
DT40 TDP1 no CPT – qHTS for Inhibitors of human tyrosyl-DNA phosphodiesterase 1 (TDP1): qHTS in cells in absence of CPT; DT40 Tdp1-/- hTDP1 cells, no CPT, ATP luminescence, 48 h; Potency, µM (doses to about 46.2 µM), hits mostly inhibitors; 15% of 420,000 active; AID 686978, 2013; also: nearly all actives have a fitted effect of over 55% in size
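Cells were dispensed at 400 per well, compounds added by pin tool, plates incubated ≥48 hr at 37 °C, then CellTiter-Glo added for 30 min at room temperature before luminescence reading. Line: DT40 Tdp1-/- complemented with hTDP1; camptothecin omitted.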
IL1B secr inh – inhibitors of inflammasome signaling (IL-1 beta secretion); THP-1 LPS/ATP IL-1B secretion, AlphaLISA, 16 h; stronger effect = lower value; activity change, % at 57.5 µM; 4.7% of 360,000 active; AID 743279; in the data active = activity change below about -50%; inconclusive = mostly about -30% to -49%
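THP-1 cells pretreated 1 hr with compounds (up to 57.5 uM final), then stimulated with LPS (250 ng/mL final) plus ATP (1.25 mM final); secreted IL-1B measured by AlphaLISA after 16 hr, decreased signal indicating inhibition.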
uPA generation – cell surface uPA generation inhibition; cell surface uPA generation assay, qHTS; 0.31% of 330,000 active; Potency, µM (doses to about 38.3 µM), hits mostly inhibitors; active = well fitted inhibition curve with a large enough effect; inconclusive = small, poorly fitted or top-dose-only effect; inactive = no such curve, though single readings can be large or run the other way; tested in mouse RAW 264.7 cells; also: nearly all actives have a fitted effect of over 55% in size
HT1080NT lethal – kills 2HG-producing HT-1080-NT fibrosarcoma cells; HT-1080-NT fibrosarcoma viability, CellTiter-Glo ATP luminescence, 48 h; 1.6% of 360,000 active; AID 686970; Potency, µM (highest dose often 46.1 µM), actives largely listed as cytotoxic;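 also: NT is the 2HG producing partner of a matched IDH1 knockdown line; nearly all actives have a fitted effect of over 55% in size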
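A 48-hour cytotoxicity screen used HT-1080-NT cells plated 2 hours before compound delivery. ATP-based CellTiter-Glo luminescence measured viability, normalized to DMSO and no-cell controls.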
TDP1 cell CPT – growth inhibition of DT40 Tdp1-/-;hTDP1 cells with camptothecin (screen for TDP1 inhibitors). chicken DT40 Tdp1-/-;hTDP1 cells + 20 nM CPT, ATP luminescence, 48 h. Potency, µM (doses to about 46.2 µM), hits mostly inhibitors. 12% of 420,000 active; also: nearly all actives have a fitted effect of over 55% in size
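Cell growth measured by CellTiter-Glo luminescence after a minimum 48 h, 37 C compound exposure with 20 nM CPT in Tdp1-knockout DT40 cells stably expressing hTDP1, seeded 400/well; qHTS titration format.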
HT1080 IDH1KD tx – toxicity to HT-1080 IDH1 knockdown cells (counter line). HT-1080 IDH1 knockdown viability, ATP luminescence, 48 h. Potency, µM (titrated, usually from 46.1 µM), hits mostly cytotoxic. 2% of 360,000 active
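Assay cells: HT-1080 with IDH1 knockdown, 750 per well, RPMI/5% FBS. Exposure: 48 h at 37 °C following 2 h pre-incubation. Read: CellTiter-Glo luminescence; fitted concentration-response, curve class assigned.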
Numbers stand for hits; – = inactive; ? = inconclusive; · = not tested or not shown; [ ] = remark or other dose. Unless noted, calls follow the shape of the dose curve; as a rule, active = well fitted curve in the direction sought with a large enough effect; inconclusive = small, poorly fitted or top-dose-only effect, or another doubt; inactive = no such curve, though single readings can be large; an effect the other way counts as inactive or inconclusive.

SMILES | DT40 TDP1 no CPT | IL1B secr inh | uPA generation | HT1080NT lethal | TDP1 cell CPT | HT1080 IDH1KD tx
CC(NC(=O)CSC(=S)N(C)C)C12CC3CC(CC(C3)C1)C2 (stereo not drawn) | ? | – | – | – | ? | –
COc1ccccc1CNc1ncnc2onc(-c3ccc(Cl)cc3)c12 | 21µM | · | · | · | ? | ·
c1cncc(Nc2c3ccccc3nc3ccccc23)c1 | 14.6µM | -94.0 | – | ? | ? | ?
CCCCn1c(SCC(=O)Nc2cc(NC(=O)c3ccco3)ccc2C)nc2ccccc2c1=O | 23µM | – | · | ? | ? | 11µM
COc1ccc(/C=N/NC(=O)Nc2cccc3nsnc23)c(OC)c1 | 10µM | – | – | – | 12µM | –
COc1ccc(-c2nn(C)c3sc(C(=O)N4CCN(c5cccc(Cl)c5)CC4)cc23)cc1OC | – | · | · | · | 15µM | ·
CC(C)Oc1ccc(C(=O)NCc2cccs2)cc1 | ? | – | · | – | ? | –
C[C@@H]1CN([C@@H](C)CO)S(=O)(=O)c2ccc(Br)cc2O[C@H]1CN(C)C(=O)c1ccc2c(c1)OCO2 | 23.1µM | – | · | – | 23.1µM | –
C#C[C@]1(O)CC[C@H]2[C@@H]3CCC4=CCCC[C@@H]4[C@H]3C(=C)C[C@@]21CC | – | · | · | · | – | ·
O=C(CCS(=O)(=O)c1ccc(F)cc1)N1CCN(c2ccccc2)CC1 | – | – | – | – | ? | –
COc1cccc(CN2CCN(C(=O)c3ccc(-c4ccccc4)cc3)CC2)c1OC | – | – | – | – | ? | –
NC(=O)CC(NSc1ccccc1[N+](=O)[O-])C(=O)O (stereo not drawn) | 18µM | – | – | – | 16µM | –
CCc1ccc(CNC(=O)C2CCCN(S(=O)(=O)N(CC)c3ccccc3)C2)cc1 (stereo not drawn) | ? | – | – | – | ? | –
Cc1cc2cc(CN(Cc3cccs3)C(=S)NCc3ccco3)c(=O)[nH]c2cc1C | ? | – | – | – | ? | –
COc1ccc(Cl)cc1C(=O)NNC(=O)c1nn(C)c(=O)c2ccccc12 | 16µM | – | – | – | ? | ?
CC1(C)CC(=O)c2cc(C(=O)Nc3ccc(Br)cc3)c(=O)[nH]c2C1 | – | · | · | · | – | ·
COc1ccc(-c2cc(C(=O)Nc3c(C)nn(Cc4ccc(Cl)cc4)c3C)no2)cc1 | ? | – | · | – | – | ?
CN1C(=O)/C(=C\c2ccccc2F)Sc2ccc(C(=O)NC3CCN(Cc4ccccc4)CC3)cc21 | 23.1µM | – | – | 20.6µM | 18.4µM | 16.4µM
Cc1ccc(-n2c(SCC(=O)N3CC(=O)Nc4ccccc43)nc3ccccc3c2=O)cc1 | ? | -74.4 | – | – | ? | –
CN(c1ncc(C(F)(F)F)cc1Cl)n1cc(C(N)=O)c2ccccc2c1=O | ? | – | – | – | – | –
CCOC(=O)C1CCN(C2=C(NS(=O)(=O)c3ccc(Cl)cc3)C(=O)c3ccccc3C2=O)CC1 | ? | – | – | – | – | –
O=C1CC(=O)Nc2cc(S(=O)(=O)N3CCOc4ccc(Cl)cc43)ccc2N1 | ? | – | – | – | ? | –
CCC1Sc2ccc(S(=O)(=O)CCC(=O)Nc3cc(C)ccn3)cc2NC1=O (stereo not drawn) | ? | – | – | – | – | –
CN(C)C(CNc1ncnc2sccc12)c1ccccc1 (stereo not drawn) | ? | – | – | – | – | –
COCCn1c(=O)c(-c2ccc(F)cc2)nc2cnc(Nc3cccc(OC)c3)nc21 | – | · | · | · | – | ·
SMILES | DT40 TDP1 no CPT | IL1B secr inh | uPA generation | HT1080NT lethal | TDP1 cell CPT | HT1080 IDH1KD tx
CCCCN(C)C(=O)C1CCN(Cc2ccc(OCc3ccccc3)cc2)CC1 | 16µM | ? | – | ? | ? | ?
Cc1ccccc1Nc1nnc(-c2ccc(C)c(S(=O)(=O)N3CCOCC3)c2)c2ccccc12 | 16µM | · | · | · | ? | ·
Cc1ccc(OCC(=O)N(c2ccccn2)C2CCCCC2)c(C)c1 | ? | – | – | – | ? | –
CCC(O)c1nc2ccccc2n1Cc1cccc(Cl)c1 (stereo not drawn) | 18µM | · | · | · | ? | ·
O=C1CN(C(=O)c2cc3ccccc3oc2=O)C(c2ccc(F)cc2)c2cc(Br)ccc2N1 (stereo not drawn) | ? | – | – | – | 13µM | –
Cc1ccccc1NS(=O)(=O)c1ccc(C(=O)NCc2ccccc2CN2CCCC2)cc1 | 23.1µM | ? | · | – | ? | –
CN(C(=O)c1cccc(NC(=O)Cc2ccc(NC(=O)C3CCN(C(=O)c4ccccc4)CC3)cc2)c1)C1CC1 | – | – | – | – | – | –
O=C(c1cccc2ccccc12)N1CCN(S(=O)(=O)c2ccccc2)CC1 | – | · | · | · | ? | ·
O=C(O)c1ccc(Cl)c(NCc2cccs2)c1 | – | – | – | – | – | –
CN1OC[C@@H]2CN(Cc3cc(Cl)cc(Cl)c3)[C@H](c3cccc(-c4ccc(C#N)cc4)c3)C[C@@H]21 | ? | ? | · | – | 20.6µM | –
c1ccc(N(c2ccccc2)c2nc(N3CCCC3)nc(-n3ccnc3)n2)cc1 | 25.9µM | – | · | ? | ? | ?
CC(C)(C)[C@H]1CCC(=O)N([C@H](CSc2ccc(Br)cc2)Cc2ccccc2)CC1 | 14µM | – | – | – | 18µM | –
Cc1cccc(Nc2nc(-c3cccs3)cs2)n1 | 23µM | – | – | – | ? | –
Cc1c(Cl)ccc2sc(N3CCN(C(=O)C4CC4)CC3)nc12 | 5.8µM | · | · | · | 12µM | ·
O=C(Nc1ccccc1O)c1c(O)c2c([nH]c1=O)CCCC2 | ? | -68 | – | ? | ? | ?
COc1ccc(-c2csc(N(Cc3ccco3)C(=O)c3cccs3)n2)cc1 | ? | – | – | – | ? | –
CCOC(=O)CNC(=S)n1cnc(N)n1 | ? | – | – | – | – | –
COCCn1c(SCC(=O)Nc2ccccc2)nnc1-c1ccoc1C | – | – | – | – | – | –
COc1ccc(C(=O)NCc2ccc(F)cc2)cc1S(=O)(=O)N1CCCC1 | – | – | – | – | – | –
Cc1ccc(N(C(=O)c2cc3ccccc3oc2=O)C2C=CS(=O)(=O)C2)cc1 (stereo not drawn) | – | – | – | – | – | –
O=C(CC1N=C2c3ccccc3N=C(SCc3ccccc3Cl)N2C1=O)NC1CCCCC1 (stereo not drawn) | 11.6µM | · | · | · | 9.2µM | ·
COc1ccc(C2c3c(oc4cc(C)cc(C)c4c3=O)C(=O)N2Cc2ccco2)cc1OC (stereo not drawn) | – | · | · | · | – | ·

Screening results (PubChem)
